Test results: PubChem BioAssay (NCI)
About 83,000 compounds went through this panel and 20% of them were active in at least one assay; those are over-represented in the sample as a whole.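 Single-concentration screen, 48 h exposure, 96-well plates. Endpoint: percent growth. Below 10 = active.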 Values without a mark were called inactive. The source made the active and inactive calls.

Legend:
Test in all cases: NCI-60 one-dose screen, 48 h (100 = growth as untreated, 0 = no growth, -100 = all killed)
[1] = system: A549/ATCC NSCLC; settings: 10 µM unless noted
[2] = system: DU-145 prostate; settings: 10 µM unless noted
[3] = system: RXF 393 renal; settings: 10 µM unless noted
[4] = system: SF-295 CNS; settings: 10 µM unless noted
[5] = system: SF-539 CNS; settings: 10 µM unless noted
[6] = system: UACC-257 melanoma; settings: 10 µM unless noted
[7] = system: HCT-15 colon; settings: 10 µM
[8] = system: HT29 colon; settings: 10 µM unless noted
[9] = system: SNB-75 CNS; settings: 10 µM unless noted
[10] = system: SK-MEL-5 melanoma; settings: 10 µM unless noted
[11] = system: LOX IMVI melanoma; settings: 10 µM unless noted
[12] = system: SK-MEL-2 melanoma; settings: 10 µM unless noted
[13] = system: ACHN renal; settings: 10 µM unless noted
[14] = system: CAKI-1 renal; settings: 10 µM unless noted
[15] = system: A498 renal; settings: 10 µM unless noted
[16] = system: HL-60(TB) leukemia; settings: 10 µM unless noted
[17] = system: MOLT-4 leukemia; settings: 10 µM
[18] = system: OVCAR-8 ovarian; settings: 10 µM unless noted
[19] = system: IGROV1 ovarian; settings: 10 µM
[20] = system: HS 578T breast; settings: 10 µM unless noted

Row | SMILES | growth [1] | growth [2] | growth [3] | growth [4] | growth [5] | growth [6] | growth [7] | growth [8] | growth [9] | growth [10] | growth [11] | growth [12] | growth [13] | growth [14] | growth [15] | growth [16] | growth [17] | growth [18] [%] | growth [19] | growth [20]
1 | CCC(CO)NC1CCCCC1 (centres undefined) | 93.8% | 91.1% | 45% | 113% | 17.7% | 89.9% | 76.4% | 5.74% (active) | 81.6% | 93.4% | 27.9% | 81.2% | 84.7% | 61.5% | 71.6% | 60.9% | 88% | 78.9 | 53.9% | 91.2%
2 | O=C1NC(=O)C(CN2C(=O)C3(c4ccccc42)[C@H](Cl)C(=O)N3c2ccccc2)C(=O)N1 (some centres undefined) | 77.3% | 102% | 65.5% | 91.5% | 74.1% | – | 94.7% | 98.3% | 52.7% | 78.6% | 50.2% | 76.6% | 88.7% | 85.7% | 105% | 85.4% | 62.5% | 92.3 | 49.4% | 71%
3 | CCCCN(CCCC)CC(O)c1ccccc1 (centres undefined) | 104% | 113% | 116% | 103% | 114% | 106% | 104% | 109% | 91.5% | 118% | 103% | 115% | 102% | 107% | 82.6% | 111% | 97.2% | 109 | 115% | 97.5%
4 | CC(C)Nc1ccc(Nc2ccccc2)cc1 | 24.1% | 38.7% | 55.5% | 12.5% | 26.1% | 47.5% | 84.3% | 7.96% (active) | 29.8% | 57.9% | 14.5% | 80.5% | 30.5% | 41.6% | 65.9% | 69.3% | 43.6% | 28.1 | 27% | 17.9%
5 | CN1C(=O)NC(=O)C(N=Nc2ccc(Cl)cc2)C1=O (centres undefined) | 101% | 106% | 107% | – | 101% | 105% | 88% | 99.1% | 126% | 96% | 102% | 117% | 87.9% | – | 60.9% | 90.7% | 96% | 104 | 129% | 114%
6 | CO[C@@H]1[C@H](OC(=O)NC(=O)CCl)CC[C@]2(CO2)[C@H]1[C@@]1(C)O[C@@H]1CC=C(C)C | 59.1% | 59.8% | 68.2% | 75.1% | 87.6% | 44.3% | 30% | 58.1% | 41.7% | 55.4% | 22.8% | 82.3% | 60.7% | 67.2% | 103% | 49.1% | 63% | – | -10.6% (active) | 61.2%
7 | CC(C)(O)/C=C/C(=O)[C@](C)(O)[C@H]1[C@H](O)C[C@@]2(C)[C@@H]3CC=C4[C@@H](C=C(O)C(=O)C4(C)C)[C@]3(C)C(=O)C[C@]12C | 0.767% (active) | -40.2% (active) | 0.503% (active) | -43.2% (active) | -53.6% (active) | 0.414% (active) | -52% (active) | -31.1% (active) | -86.6% (active) | -78.4% (active) | -59.6% (active) | -43.6% (active) | -29.9% (active) | -57.2% (active) | -79.8% (active) | -38.9% (active) | -15.1% (active) | – | -70.3% (active) | -17.4% (active)
8 | COc1ccc(/C=C\c2cc(OC)c(OC)c(OC)c2)cc1N/C=C\C(=O)c1c[nH]c2ccccc12 | 28.4% | 3.53% (active) | 29.2% | -11.8% (active) | -43.4% (active) | 78.2% | 12.5% | -3.93% (active) | 19.1% | -53.9% (active) | 19.6% | 32.3% | 15% | – | -13.6% (active) | -11.4% (active) | 14.4% | 21.4 | 21.8% | 37.5%
9 | CCC(C)/C=C(C)/C=C/C(=O)c1c(O)c(-c2ccc(O)cc2)c[nH]c1=O (centres undefined) | 63.1% | 24.8% | 52.3% | 57.5% | 61.7% | 55.8% | 38.8% | 14.3% | 51.5% | 63.4% | 40.2% | 89.1% | 50.5% | -16.5% (active) | 47.6% | 36% | 29.4% | 51.2 | 40.7% | 52.7%
10 | C1CN1c1nc(N2CC2)nc(N2CC2)n1 | 59.8% | -1.22% (active) | 39% | 14.2% | -7.16% (active) | 43.7% | 23.8% | 44.9% | -17.6% (active) | 20.1% | 17% | 76.9% | -29.7% (active) | 6.72% (active) | 57.9% | 0.901% (active) | 10.5% | – | -3.62% (active) | 72.3%
11 | CN=C(NN)NN | 96.2% | 111% | 109% | 102% | 104% | 109% | 104% | 106% | 98% | 107% | 98.1% | 109% | 108% | 88.9% | 92.4% | 119% | 102% | 99.3 | 112% | 102%
12 | CCCCNCCc1ccccn1 | 100% | 113% | 113% | 100% | 109% | 94.5% | 102% | 102% | 104% | 111% | 97.1% | 87.3% | 101% | 97% | 95.5% | 99.1% | 97.5% | 102 | 116% | 107%
13 | CCC(CC)(c1ccccc1)C(OC(N)=O)c1ccccc1 (centres undefined) | 76% | 98.4% | – | 71.9% | 103% | 85.8% | 80% | 87.7% | 74.8% | 89.5% | 77.8% | 79.2% | 87.4% | 60.7% | 79.2% | 96.1% | 80.2% | 92.5 | 73.4% | 88.2%
14 | c1ccc2nc(OCCN3CC3)ccc2c1 | 74.1% | 98.6% | 59.1% | 75.8% | 97.5% | 59% | 86.5% | 43.8% | 77% | 98.6% | 86.3% | 96.3% | 88% | 90.8% | 102% | 72.7% | 34% | 78.2 | 35.1% | 98.3%
15 | CC(/C=N/N=C(N)N)=N/N=C(N)N | 106% | 93.9% | – | 93.6% | 73.9% | 113% | 98% | 91.8% | 71.5% | 107% | 88.9% | 14.8% | 94.5% | 83% | 90.2% | 84.5% | 101% | 77.8 | – | 88.6%
16 | S=P(NC1CCCCC1)(N1CC1)N1CC1 | 101% | 108% | 102% | 110% | 107% | 116% | 108% | 101% | 93.2% | 97% | 96.5% | 114% | 103% | 95.1% | 96.2% | 91.3% | 99.1% | 104 | 97.3% | 114%
17 | COC(C)(C)CCC[C@H](C)C/C=C/C(C)=C/C(=O)OC(C)C | 98.5% | 113% | 104% | 98.2% | 118% | 101% | 101% | 88% | 118% | – | 92.9% | 97.1% | 109% | 85.4% | 110% | 79.8% | 90% | 98.2 | 99.7% | 119%
